Targets with a hit are over-represented here; the source holds about 8,800 in all. About 0.5% of all pairs of compound and target were hits. A number with no mark means an inactive call.

Common to all, as to test: log2 fold change, soluble protein after heating vs DMSO (PISA); higher = thermal stabilisation; K562 lysate, 10 uM; active = over 0.2 and 3.5 SD of the protein, either way, in both replicates (recomputed)
Compound in one assay: C=CC(=O)N1CCC[C@@H](n2nc(-c3ccc(Oc4ccccc4)cc3)c3c(N)ncnc32)C1 [ibrutinib]
The procedure, abridged:
(§1)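 Following dounce homogenisation of K562 pellets in PBS pH 7.4 with 1 mM MgCl2, crude extract at 1 mg/mL protein was incubated for 30 min with 10 μM compound. Aliquots were then heated for 3 min over 48°C-58°C and pooled, NP-40 was added to 0.5% at 4°C, and soluble protein was recovered as the supernatant at 21,000xg for 90 min. Channel-sum-equalised TMTpro 16plex LC-MS/MS quantified this protein. Each value, from duplicates, is a log-two fold change in thermal stability relative to solvent controls.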

Compound in assay [1]: CC(=O)c1cnc2ccc(-c3cc(Cl)c(O)c(Cl)c3)nc2c1N[C@H]1CC[C@H](CN(C)C)CC1
The procedure, abridged:
as §1

Compound in the next assay: CC(C)(C)Cn1c(N)nc2ccc(-c3[nH]c(C(C)(C)C)nc3-c3ccc(F)cc3)nc21 [ralimetinib]
An outline of the steps: as §1

Compound in assay [2]: CC(C)(O)CC(=O)NCCn1ccc2ncnc(Nc3ccc(Oc4cccc(C(F)(F)F)c4)c(Cl)c3)c21
An outline of the steps: as §1

Compound in assay [3]: CC(C)C1=C2N=C(C=C(N2N=C1)NCC3=CC=CC=C3)NCCCCCCN
The procedure, abridged:
as §1

Compound in assay [4]: CC1=C(C(CC(=O)N1)C2=CC=C(C=C2)C(F)(F)F)C(=O)NC3=C(C=C4C(=C3)C=NN4)F
The procedure, abridged: as §1

Compound in assay [5]: CC1=C(C2=C(C=C1)C(=O)C3=CC=CC=C3N2CCCN)C
The procedure, abridged: as §1

Compound in assay [6]: CC1=C(C=C(C=C1)NC(=O)C2=CC(=CC=C2)C(C)(C)C#N)NC3=CC4=C(C=C3)N=CN(C4=O)C
The procedure, abridged:
as §1

Compound in assay [7]: CC1=C(C=C(C=C1)NC(=O)C2=CC(=CC=C2)N(C)C)NC(=O)C3=CC=C(C=C3)O
The procedure, abridged: as §1

Compound in assay [8]: CC1=CC=C(C=C1)SC2=C3C=C(SC3=CN=C2)C(=O)N
The procedure, abridged:
as §1

UniProt Q5JRX3, sequence (Q5JRX3 whole entry, looked up): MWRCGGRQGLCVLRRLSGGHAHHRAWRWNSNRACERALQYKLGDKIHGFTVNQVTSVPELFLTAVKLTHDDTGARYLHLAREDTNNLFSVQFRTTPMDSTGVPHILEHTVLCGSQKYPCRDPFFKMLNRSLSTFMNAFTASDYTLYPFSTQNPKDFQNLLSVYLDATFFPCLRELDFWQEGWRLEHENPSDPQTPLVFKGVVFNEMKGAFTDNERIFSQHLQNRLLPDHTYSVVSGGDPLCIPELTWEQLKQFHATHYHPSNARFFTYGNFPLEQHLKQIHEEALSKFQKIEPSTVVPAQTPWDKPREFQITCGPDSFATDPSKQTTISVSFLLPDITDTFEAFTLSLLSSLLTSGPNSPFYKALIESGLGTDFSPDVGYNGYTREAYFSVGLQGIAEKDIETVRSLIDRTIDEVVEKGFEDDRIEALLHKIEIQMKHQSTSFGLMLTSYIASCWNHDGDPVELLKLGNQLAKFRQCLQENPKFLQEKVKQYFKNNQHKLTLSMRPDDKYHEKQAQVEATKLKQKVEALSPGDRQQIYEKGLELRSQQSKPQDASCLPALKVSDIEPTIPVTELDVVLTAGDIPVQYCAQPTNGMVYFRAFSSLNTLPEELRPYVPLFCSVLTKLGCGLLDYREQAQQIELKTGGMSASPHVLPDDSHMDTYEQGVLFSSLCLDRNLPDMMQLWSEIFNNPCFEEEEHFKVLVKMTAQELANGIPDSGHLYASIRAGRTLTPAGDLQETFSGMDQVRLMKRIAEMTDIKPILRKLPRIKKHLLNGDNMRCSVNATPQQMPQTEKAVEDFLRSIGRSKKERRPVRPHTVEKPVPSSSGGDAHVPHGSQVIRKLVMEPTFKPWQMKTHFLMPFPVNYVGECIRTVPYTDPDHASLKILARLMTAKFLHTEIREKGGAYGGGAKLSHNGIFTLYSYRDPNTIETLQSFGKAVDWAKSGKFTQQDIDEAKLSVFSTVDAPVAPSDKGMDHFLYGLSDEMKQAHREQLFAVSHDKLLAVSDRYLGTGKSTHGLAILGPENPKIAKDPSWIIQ
UniProt Q13362, sequence (Q13362 whole entry, looked up): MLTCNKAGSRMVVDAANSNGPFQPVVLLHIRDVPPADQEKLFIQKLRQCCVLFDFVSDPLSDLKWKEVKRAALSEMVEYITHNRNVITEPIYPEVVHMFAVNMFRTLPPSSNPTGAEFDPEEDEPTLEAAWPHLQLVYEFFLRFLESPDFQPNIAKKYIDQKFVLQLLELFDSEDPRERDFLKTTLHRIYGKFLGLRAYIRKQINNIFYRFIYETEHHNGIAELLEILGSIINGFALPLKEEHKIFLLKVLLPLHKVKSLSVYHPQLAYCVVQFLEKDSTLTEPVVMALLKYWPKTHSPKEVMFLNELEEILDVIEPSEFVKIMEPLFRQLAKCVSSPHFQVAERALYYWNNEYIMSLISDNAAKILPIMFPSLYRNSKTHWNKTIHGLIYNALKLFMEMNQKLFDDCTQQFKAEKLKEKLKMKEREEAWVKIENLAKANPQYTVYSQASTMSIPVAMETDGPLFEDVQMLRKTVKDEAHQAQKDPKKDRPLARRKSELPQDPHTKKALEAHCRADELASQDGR
UniProt O00459, sequence (O00459 whole entry, looked up): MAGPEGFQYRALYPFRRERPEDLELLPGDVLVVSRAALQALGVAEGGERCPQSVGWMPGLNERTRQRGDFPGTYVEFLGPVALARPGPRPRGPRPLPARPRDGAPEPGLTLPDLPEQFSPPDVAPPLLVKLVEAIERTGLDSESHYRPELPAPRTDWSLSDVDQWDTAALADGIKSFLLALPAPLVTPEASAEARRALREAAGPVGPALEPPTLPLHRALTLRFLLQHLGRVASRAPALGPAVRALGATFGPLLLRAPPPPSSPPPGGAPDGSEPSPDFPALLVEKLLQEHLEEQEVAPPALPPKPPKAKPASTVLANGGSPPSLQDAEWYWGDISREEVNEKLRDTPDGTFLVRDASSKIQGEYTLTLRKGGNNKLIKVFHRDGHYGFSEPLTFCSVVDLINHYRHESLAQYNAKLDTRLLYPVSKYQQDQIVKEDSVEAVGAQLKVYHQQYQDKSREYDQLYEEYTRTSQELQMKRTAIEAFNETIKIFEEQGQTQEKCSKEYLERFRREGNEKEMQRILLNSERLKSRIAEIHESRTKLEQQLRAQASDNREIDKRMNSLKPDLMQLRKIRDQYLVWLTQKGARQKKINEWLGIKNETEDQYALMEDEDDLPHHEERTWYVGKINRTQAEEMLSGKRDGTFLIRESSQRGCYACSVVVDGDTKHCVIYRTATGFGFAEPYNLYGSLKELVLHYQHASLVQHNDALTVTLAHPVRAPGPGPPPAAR
UniProt P78395, sequence (P78395 whole entry, looked up): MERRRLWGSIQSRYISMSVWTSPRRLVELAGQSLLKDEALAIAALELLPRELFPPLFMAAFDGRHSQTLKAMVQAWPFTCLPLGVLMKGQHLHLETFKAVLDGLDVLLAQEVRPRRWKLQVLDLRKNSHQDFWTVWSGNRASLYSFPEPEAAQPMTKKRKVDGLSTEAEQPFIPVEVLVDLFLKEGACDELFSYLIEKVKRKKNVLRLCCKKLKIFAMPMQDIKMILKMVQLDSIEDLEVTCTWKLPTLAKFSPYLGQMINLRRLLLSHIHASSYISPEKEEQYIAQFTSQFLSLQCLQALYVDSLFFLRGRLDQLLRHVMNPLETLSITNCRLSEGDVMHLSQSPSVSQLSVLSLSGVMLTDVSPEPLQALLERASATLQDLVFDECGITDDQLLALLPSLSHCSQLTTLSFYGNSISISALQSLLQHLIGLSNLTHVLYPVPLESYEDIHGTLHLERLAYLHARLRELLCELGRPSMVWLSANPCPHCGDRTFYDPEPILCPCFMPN
UniProt Q8NA72, sequence (Q8NA72 whole entry, looked up): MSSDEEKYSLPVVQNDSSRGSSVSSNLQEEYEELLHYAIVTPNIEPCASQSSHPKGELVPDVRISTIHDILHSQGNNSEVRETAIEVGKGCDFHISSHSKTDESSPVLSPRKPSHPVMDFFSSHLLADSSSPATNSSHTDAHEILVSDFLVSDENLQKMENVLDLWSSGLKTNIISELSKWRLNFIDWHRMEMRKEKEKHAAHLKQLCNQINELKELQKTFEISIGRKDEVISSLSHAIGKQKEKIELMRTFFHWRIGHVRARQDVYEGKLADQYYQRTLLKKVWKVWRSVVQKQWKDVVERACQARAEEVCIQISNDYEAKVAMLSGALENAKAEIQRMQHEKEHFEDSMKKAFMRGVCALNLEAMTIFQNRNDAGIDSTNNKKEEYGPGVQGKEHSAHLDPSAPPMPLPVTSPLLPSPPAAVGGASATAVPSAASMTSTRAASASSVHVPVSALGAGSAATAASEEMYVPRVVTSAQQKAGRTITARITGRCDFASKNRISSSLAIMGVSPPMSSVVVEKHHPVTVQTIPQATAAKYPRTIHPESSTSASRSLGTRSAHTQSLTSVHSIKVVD
UniProt Q05655, sequence (Q05655 whole entry, looked up): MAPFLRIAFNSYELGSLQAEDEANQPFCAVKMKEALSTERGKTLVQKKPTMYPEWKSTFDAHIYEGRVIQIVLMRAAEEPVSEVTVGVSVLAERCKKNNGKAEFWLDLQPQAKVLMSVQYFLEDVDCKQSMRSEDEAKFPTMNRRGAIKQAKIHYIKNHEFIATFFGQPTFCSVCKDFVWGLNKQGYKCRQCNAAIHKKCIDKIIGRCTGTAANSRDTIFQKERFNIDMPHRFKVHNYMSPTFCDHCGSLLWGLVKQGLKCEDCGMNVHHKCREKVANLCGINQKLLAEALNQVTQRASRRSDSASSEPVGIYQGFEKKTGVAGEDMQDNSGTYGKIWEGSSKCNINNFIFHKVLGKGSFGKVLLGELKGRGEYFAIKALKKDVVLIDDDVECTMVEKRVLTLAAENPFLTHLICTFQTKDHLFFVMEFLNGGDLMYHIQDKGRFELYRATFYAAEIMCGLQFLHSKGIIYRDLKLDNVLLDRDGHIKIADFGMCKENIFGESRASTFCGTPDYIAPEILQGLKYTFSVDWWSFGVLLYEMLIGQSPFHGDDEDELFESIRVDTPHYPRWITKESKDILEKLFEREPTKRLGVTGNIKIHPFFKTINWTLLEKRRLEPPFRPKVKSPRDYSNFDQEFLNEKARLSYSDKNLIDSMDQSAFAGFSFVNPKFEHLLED
UniProt O00541, sequence (O00541 whole entry, looked up): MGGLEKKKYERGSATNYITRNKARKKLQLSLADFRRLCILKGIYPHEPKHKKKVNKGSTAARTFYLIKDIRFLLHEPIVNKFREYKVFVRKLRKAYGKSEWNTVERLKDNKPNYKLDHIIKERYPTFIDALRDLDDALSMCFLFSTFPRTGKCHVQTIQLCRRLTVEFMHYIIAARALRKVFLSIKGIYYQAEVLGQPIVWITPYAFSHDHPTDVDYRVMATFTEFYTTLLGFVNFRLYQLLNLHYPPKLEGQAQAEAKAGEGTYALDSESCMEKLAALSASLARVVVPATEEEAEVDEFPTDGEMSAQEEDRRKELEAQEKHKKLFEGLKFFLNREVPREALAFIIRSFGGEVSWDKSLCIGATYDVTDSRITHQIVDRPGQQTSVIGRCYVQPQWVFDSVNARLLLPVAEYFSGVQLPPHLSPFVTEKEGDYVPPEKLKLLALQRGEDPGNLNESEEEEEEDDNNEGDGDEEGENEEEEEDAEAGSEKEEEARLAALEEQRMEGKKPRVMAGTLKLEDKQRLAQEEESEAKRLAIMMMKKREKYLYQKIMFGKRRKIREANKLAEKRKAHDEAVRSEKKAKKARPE
UniProt O00625, sequence (O00625 whole entry, looked up): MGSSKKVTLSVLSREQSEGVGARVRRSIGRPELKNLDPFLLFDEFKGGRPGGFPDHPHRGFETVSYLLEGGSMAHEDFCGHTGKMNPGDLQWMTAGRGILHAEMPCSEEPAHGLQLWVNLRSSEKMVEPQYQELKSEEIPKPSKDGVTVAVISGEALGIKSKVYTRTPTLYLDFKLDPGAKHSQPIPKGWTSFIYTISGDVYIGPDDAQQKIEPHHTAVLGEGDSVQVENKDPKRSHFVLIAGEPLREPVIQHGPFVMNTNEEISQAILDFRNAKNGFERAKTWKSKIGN

As for PIK3R2 (UniProt O00459), the log2 fold change with ibrutinib was -0.041; in assay [1], 0.242; in the assay with ralimetinib it was 0.11; in assay [2], 0.029; in [3], -0.028; in assay [4], 0.008. The log2 fold change in assay [5] was 0.01; in assay [6], 0; in assay [7], 0.07; in assay [8], 0.019.

Take PRPF6 (UniProt O94906): the log2 fold change with ibrutinib was 0; in assay [1] it was 0; in the assay with ralimetinib, 0.038; in [2] it was 0.022; in [3], 0.005; in assay [4], -0.008. The log2 fold change is 0.001 in [5], -0.022 in [6], 0.053 in assay [7] and 0.007 in assay [8].

In the case of PRKCD (UniProt Q05655), the log2 fold change with ibrutinib was 0.021; in assay [1], 0.162; with ralimetinib, 0.01; in assay [2], -0.005; in assay [3], 0.006; in assay [4] it was 0.027. For the same target, the log2 fold change is -0.012 in assay [5], -0.004 in [6], 0.038 in [7] and 0.04 in [8].

Consider PRAME (UniProt P78395), for which the log2 fold change was 0.009 in the assay with ibrutinib; 0.029 in assay [1]; 0.003 with ralimetinib; 0.005 in assay [2]; 0.011 in assay [3]; 0.015 in assay [4]. The log2 fold change in assay [5] was 0.003; in assay [6] it was 0.006; in assay [7], 0.008; in assay [8], 0.002.

On to PPFIA2 (UniProt O75334), for which the log2 fold change with ibrutinib was -0.013; in [1], 0.01; with ralimetinib, 0.085; in assay [2] it was 0.015; in assay [3] it was 0.006; in assay [4], 0.041. The log2 fold change in assay [5] was 0.02; in [6], 0.047; in [7] it was 0.033; in assay [8] it was -0.022.

For PIR (UniProt O00625), the log2 fold change in the assay with ibrutinib is 0.029; in assay [1], -0.01; with ralimetinib, -0.017; in [2], 0.019; in [3], 0.254 (active); in assay [4] it was -0.034. Besides, the log2 fold change in assay [5] is 0.007; in assay [6], -0.003; in assay [7] it was 0.232; in [8], -0.022.

For PLK1 (UniProt P53350), the log2 fold change in the assay with ibrutinib is -0.004; in [1], 0.069; with ralimetinib, 0.009; in [2], 0.015; in assay [3], 0.068; in [4], 0.022. In addition, the log2 fold change is -0.019 in assay [5], 0.032 in assay [6], 0.036 in [7] and -0.014 in [8].

With PPP2R5C isoform 5 (UniProt Q13362), the log2 fold change with ibrutinib was -0.002; in assay [1], 0.012; with ralimetinib it was -0.021; in [2], -0.036; in [3], -0.037; in assay [4], -0.038. The log2 fold change was 0.02 in assay [5], 0.002 in assay [6], 0.014 in assay [7] and 0.037 in assay [8].

Take PRKAB2 (UniProt O43741): the log2 fold change with ibrutinib is -0.041; in assay [1], -0.018; with ralimetinib, 0.093; in [2], -0.129; in assay [3], -0.025; in assay [4], 0.086. Besides, the log2 fold change in assay [5] is -0.066; in [6] it was -0.082; in [7], 0.035; in assay [8], -0.008.

As to PRKAR2B (UniProt P31323), the log2 fold change with ibrutinib is -0.017; in [1], 0.008; with ralimetinib, 0.007; in assay [2], -0.01; in assay [3], 0.022; in assay [4], 0.015. Further, the log2 fold change was -0.004 in assay [5], 0.027 in [6], 0.031 in [7] and 0.03 in [8].

PMS2 (UniProt P54278): the log2 fold change with ibrutinib was 0.027; in assay [1], 0.032; with ralimetinib, 0.046; in assay [2] it was -0.047; in assay [3] it was 0.069; in assay [4] it was -0.038. Moreover, the log2 fold change in [5] is -0.049; in assay [6], -0.019; in assay [7], -0.004; in [8] it was 0.002.

In the case of PES1 (UniProt O00541), the log2 fold change is 0.016 with ibrutinib; 0.017 in assay [1]; 0.031 with ralimetinib; -0.03 in assay [2]; 0.006 in assay [3]; 0.013 in assay [4]. Moreover, the log2 fold change in [5] is -0.052; in assay [6] it was 0.012; in [7], 0.003; in assay [8] it was 0.007.

For POC5 (UniProt Q8NA72), the log2 fold change with ibrutinib was 0.013; in assay [1], -0.063; in the assay with ralimetinib, 0.062; in assay [2], -0.029; in assay [3], 0.101; in assay [4], 0.015. In addition, the log2 fold change in assay [5] was 0.026; in [6], -0.015; in [7], 0; in assay [8] it was -0.02.

Consider PITRM1 isoform 2 (UniProt Q5JRX3), for which the log2 fold change with ibrutinib was 0.007; in [1], -0.004; in the assay with ralimetinib, 0.134; in assay [2], -0.009; in assay [3] it was -0.019; in assay [4], 0.001. Further, the log2 fold change is -0.021 in assay [5], -0.001 in [6], -0.005 in assay [7] and 0.012 in assay [8].

On to PPIL2 (UniProt Q13356), for which the log2 fold change with ibrutinib is -0.002; in assay [1], -0.003; in the assay with ralimetinib, 0.02; in [2], 0.025; in assay [3], 0.046; in assay [4] it was 0.011. The log2 fold change in [5] is -0.017; in assay [6] it was 0.033; in assay [7], 0.003; in assay [8], 0.005.

Source of the values: the supplement of paper PMC10849652.
